Assay results from PubChem BioAssay (EPA / NIEHS).
Activity calls are given as the source filed them. Rule for the calls: active = hit-call score of the fitted dose curve at least 0.9, where 1 is the maximum; inactive = score below 0.9.

Assay: CCTE_Shafer_MEA_acute_burst_duration_mean: CCTE's Neural Acute Assay for Mean Burst Duration, Shafer Lab (AID 2284014)
Procedure: CCTE_Shafer_MEA_acute assay is conducted using Axion Biosystems 48 well microelectrode array (MEA) plates and Maestro recording system. Each well of the MEA plate contains a grid of 16 microelectrodes embedded in the culture surface. Electrically active cells, such as neurons, can be cultured over the electrodes, and electrical activity in these cells can be recorded extracellularly. The spontaneous firing of neurons is captured from each electrode on a microsecond timescale providing both temporally and spatially precise data. […] The CCTE_Shafer_MEA_acute assay uses primary cultures of rat cortical neurons. As these cultures mature over time, neural networks develop functional activity and form cohesive networks in which electrical activity can be highly coordinated. Baseline 40-minute recordings are made on days post-plating 13 or 15, followed by a secondary 40-minute recording after chemical exposure.CCTE_Shafer_MEA_acute_burst_duration_mean is a component of the CCTE_Shafer_MEA_acute assay. It measures the average time from the first spike (action potential firing) to the last spike in a single-electrode burst (temporally-clustered group of spikes) during a recording in a microelectrode array (MEA) using Axion Biosystems Maestro 768 channel amplifier with the AxIS adaptive spike detector. The recordings before and after chemical treatment are used to calculate a percent change in the mean burst duration in each well.Data from the assay component CCTE_Shafer_MEA_acute_burst_duration_mean was analyzed into 1 assay endpoint. This assay endpoint, CCTE_Shafer_MEA_acute_burst_duration_mean, was analyzed in the negative analysis fitting direction relative to DMSO as the negative control and baseline of activity. Using a type of functional reporter, gain or loss-of-signal activity can be used to understand electrical activity.
Spontaneous activity in the cortical cultures was recorded using an Axion Biosystems Maestro 768 channel amplifier and Axion Integrated Studios (AxIS) v1.8 (or later) software. The amplifier recorded from all channels simultaneously (gain = 1200 x; sampling rate = 12.5 kHz/channel): raw signals were filtered with a Butterworth band-pass filter (300-5000 Hz), which filters out slower local field potentials leaving only fast potentials, i.e., "spikes", arising from extracellular currents associated with action potentials (Pine 2006; Wheeler and Nam 2011). On-line spike detection of filtered signals was conducted with the AxIS adaptive spike detector, using a threshold of 8x the root mean squared (rms) noise on each channel. Any electrodes with rms noise levels greater than 5 uV were grounded (e.g., no data were recorded). Once grounded, an electrode was grounded for the duration of the experiment. All recordings were conducted at 37 C. Wells were deemed usable if on the day of the exposure >/= 10 electrodes were active (defined as >/= 5 spikes/min). On DIV 13 or 15, a minimum of three wells from one cortical culture preparation were treated with each compound (0.03-40 uM). Prior to recording baseline activity, each mwMEA plate was placed in the Maestro at 37 C and allowed to sit for 20 min while firing rates stabilized. Baseline activity (40 min) was recorded before the addition of each compound. An additional 40 min of spontaneous activity was recorded in the presence of each compound. Changes in network parameters relative to baseline were assessed following compound treatment.

outcome, inactive:
CC(=O)OCCC(C)CC(C)(C)C (stereo unspecified)
CC(=O)[C@H]1CC[C@H]2[C@@H]3CC=C4C[C@@H](O)CC[C@]4(C)[C@H]3CC[C@]12C
CC(C)(COC(=O)c1ccccc1)COC(=O)c1ccccc1
COc1cc(C=O)ccc1OC(=O)C(C)C
CCCCCCCCC=O
OC[C@H]1O[C@H](O[C@]2(CCl)O[C@H](CCl)[C@@H](O)[C@@H]2O)[C@H](O)[C@@H](O)[C@H]1Cl
CN(C)C(=N)N=C(N)N
C=CCOC(=O)CCC1CCCCC1
OC1OC[C@@H](O)[C@H](O)[C@H]1O (stereo partly specified)
C[C@H]1C[C@@H]2[C@H]([C@@H](O)C[C@@]3(C)[C@H]2CC[C@]3(O)C(=O)CO)[C@@]2(C)C=CC(=O)C=C12
Nc1cc([N+](=O)[O-])ccc1O
NCCNCCN
C=C[Si](OCC)(OCC)OCC
CC[Si](OC(C)=O)(OC(C)=O)OC(C)=O
Cc1cc(C2(c3cc(C)c(O)cc3C)OS(=O)(=O)c3ccccc32)c(C)cc1O
CCC(=O)OCc1ccccc1
